Source: article PMC5913336, “True equilibrium measurement of transcription factor-DNA binding affinities using automated polarization microscopy”

Molecular target: T1, Eip93f (Drosophila melanogaster, UniProt Q9VD60 752-830)
T1 sequence: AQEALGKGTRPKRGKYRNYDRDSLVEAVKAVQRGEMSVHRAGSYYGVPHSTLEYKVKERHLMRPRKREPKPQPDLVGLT
Test: FP; 33 mM phosphate pH 7.0, 90 mM NaCl, 0.01% Tween 20, 0.1 mM DTT, 0.5% agarose; room temperature
Conditions: tags: N-GST (pGEX-6P-1, kept); dsDNA, one strand shown

Row | Sequence | binding signal
1 | CATGGCCGAAAATCG | 1.39 Kd / Kd of best base at the position
2 | CATAGCCGAAAAGCG | 1.89 Kd / Kd of best base at the position
3 | CATAGCCGAAAATCT | 1.07 Kd / Kd of best base at the position
4 | CATAGCCGCAAATCG | 20 Kd / Kd of best base at the position
5 | CATAGCCAAAAATCG | 1.28 Kd / Kd of best base at the position
6 | CATAGCCGAAAATAG | 1.65 Kd / Kd of best base at the position

Molecular target: T2, Br (Drosophila melanogaster, UniProt Q24206 697-775)
T2 sequence: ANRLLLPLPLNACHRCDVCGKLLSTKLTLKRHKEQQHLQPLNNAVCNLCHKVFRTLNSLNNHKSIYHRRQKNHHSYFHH
Test: as above
Conditions: tags: N-GST (pGEX-6P-1, kept); dsDNA, one strand shown

Row | Sequence | binding signal | Kd [nM]
7 | AGAATTAGAAAAC | 1.96 Kd / Kd of best base at the position | 
8 | GGAATTACAAAAC | 109 Kd / Kd of best base at the position | 
9 | GGAATTAGAAACC | 1.42 Kd / Kd of best base at the position | 
10 | GGAATTCGAAAAC | > 1590 Kd / Kd of best base at the position | 
11 | GGAATGAGAAAAC | > 1590 Kd / Kd of best base at the position | 
12 | GGAATTAGAAATC | 1.02 Kd / Kd of best base at the position | 
13 | GCAATTAGAAAAC | 3.05 Kd / Kd of best base at the position | 
14 | CGAATTAGAAAAC | 1.68 Kd / Kd of best base at the position | 
15 | GGCATTAGAAAAC | 2.73 Kd / Kd of best base at the position | 
16 | GGAATTAGAAAAC |  | ~6.3
17 | TGAATTAGAAAAC | 2.02 Kd / Kd of best base at the position | 
18 | GAAATTAGAAAAC | 2.08 Kd / Kd of best base at the position | 
19 | GGAATCAGAAAAC | > 1590 Kd / Kd of best base at the position | 
20 | GGAATTAGACAAC | 3.07 Kd / Kd of best base at the position | 
21 | GGTATTAGAAAAC | 2.13 Kd / Kd of best base at the position | 
22 | GGAATTATAAAAC | 59.2 Kd / Kd of best base at the position | 
23 | GGAATTAAAAAAC | > 1590 Kd / Kd of best base at the position | 

Row | Sequence | binding signal | Kd [nM]
24 | GGAGTTAGAAAAC | 2.41 Kd / Kd of best base at the position | 
25 | GGAATTAGAACAC | 1.98 Kd / Kd of best base at the position | 
26 | GGAATTAGAAGAC | 1.24 Kd / Kd of best base at the position | 
27 | GGAATTAGAGAAC | 2.43 Kd / Kd of best base at the position | 
28 | GGGATTAGAAAAC | 1.54 Kd / Kd of best base at the position | 
29 | GGAATTAGCAAAC | 6.43 Kd / Kd of best base at the position | 
30 | GGAATTAGAAAAT | 1.5 Kd / Kd of best base at the position | 
31 | GGAATAAGAAAAC | > 1590 Kd / Kd of best base at the position | 
32 | GGATTTAGAAAAC | 2.42 Kd / Kd of best base at the position | 
33 | GGAATTAGAAAAA | 1.22 Kd / Kd of best base at the position | 
34 | GGAAGTAGAAAAC | 40.3 Kd / Kd of best base at the position | 
35 | GGAATTAGTAAAC | 6.81 Kd / Kd of best base at the position | 
36 | GGAATTGGAAAAC | 438 Kd / Kd of best base at the position | 
37 | GGAATTTGAAAAC | 23.5 Kd / Kd of best base at the position | 
38 | GGAAATAGAAAAC | 7.11 Kd / Kd of best base at the position | 
39 | GGAATTAGAATAC | 1.82 Kd / Kd of best base at the position | 
